“And” between values parts separate entries of the source, which are not always exact repeats. Equal entries are not always repeated. Inconclusive results are not listed. The source made the active and inactive calls. Unless noted, calls come from the whole dose curve; as a rule, active = well fitted curve in either direction with a large enough effect (not every such curve was filed as active); inconclusive = small, poorly fitted or top-dose-only effect, or another doubt; inactive = flat fitted curve, though single readings scatter.
Columns and labels:
[1] = Stat Signaling Pathway (AID 446); conditions: ME-180 (cervical carcinoma) SIE beta-lactamase reporter, IL-6 stimulated, 5 h; series mostly up to 17.2 µM;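 note: ME-180 cervical cancer cells given 40 pM IL-6 alongside compound; SIE-controlled beta-lactamase reporter measured as 460/530 nm FRET emission ratio; % is set by controls: 0 for no effect and ±100 for the full control effect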
Method in brief: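 Compound effects on IL-6-induced STAT reporter activity were measured in ME-180 cells. After overnight culture, cells were co-treated with 40 pM IL-6 for 5 hrs before beta-lactamase substrate loading at room temperature.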

[2] = target: Glucocorticoid receptor (Homo sapiens) (UniProt P04150); test: GR-GFP Redistribution (AID 450;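 active = compounds whose dose series gives a full or clear partial fitted curve of increased nuclear translocation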; note: potency is the fitted concentration of half-maximal effect); conditions: U2OS GR-GFP nuclear translocation, laser cytometry, 2 h
Glucocorticoid receptor (Homo sapiens), sequence (P04150 whole entry, looked up, the tested form may be a part): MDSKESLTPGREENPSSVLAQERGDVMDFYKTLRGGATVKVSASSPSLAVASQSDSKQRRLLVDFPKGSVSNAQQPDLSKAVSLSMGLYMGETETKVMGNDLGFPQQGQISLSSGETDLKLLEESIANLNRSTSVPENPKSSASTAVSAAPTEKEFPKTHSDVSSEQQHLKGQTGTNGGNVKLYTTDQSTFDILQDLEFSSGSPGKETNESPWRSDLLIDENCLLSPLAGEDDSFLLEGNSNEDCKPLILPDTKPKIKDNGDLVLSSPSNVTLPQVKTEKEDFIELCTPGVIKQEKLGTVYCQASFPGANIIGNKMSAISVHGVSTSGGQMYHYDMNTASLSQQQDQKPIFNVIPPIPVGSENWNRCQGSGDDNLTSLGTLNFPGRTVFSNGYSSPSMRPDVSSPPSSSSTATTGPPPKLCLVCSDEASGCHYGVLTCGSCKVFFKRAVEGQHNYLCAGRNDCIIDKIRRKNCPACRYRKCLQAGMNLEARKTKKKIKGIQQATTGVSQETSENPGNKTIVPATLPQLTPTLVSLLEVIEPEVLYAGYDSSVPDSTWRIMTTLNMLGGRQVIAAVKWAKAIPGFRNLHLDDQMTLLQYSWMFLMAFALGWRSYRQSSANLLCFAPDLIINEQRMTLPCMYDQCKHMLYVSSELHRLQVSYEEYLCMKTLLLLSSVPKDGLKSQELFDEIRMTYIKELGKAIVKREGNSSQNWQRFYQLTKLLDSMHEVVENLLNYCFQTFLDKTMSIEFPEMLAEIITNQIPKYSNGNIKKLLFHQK

[3] = target: Glucocorticoid receptor (Homo sapiens) (UniProt P04150); test: GR-EFC Redistribution (AID 451; calls by dose curve; note: potency is the fitted concentration of half-maximal effect); conditions: CHO-K1 GR-EFC translocation, beta-gal luminescence, 2 h
Method in brief: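 Translocation of GR-ED fusion to nuclear EA restores b-gal, read by luminescence after 1 h room-temperature detection. Engineered CHO-K1 biosensor cells, 1,000/well, exposed 2 h at 37 C to titrations up to 46 uM final.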

[4] = target: Mitogen-activated protein kinase 10 (Mus musculus) (UniProt Q61831); test: JNK3 AlphaScreen Assay (AID 530); conditions: JNK3 lysate, c-Jun phosphorylation; series mostly up to 57.1 µM;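 note: kinase came from lysate of stimulated human HepG2 cells; signal reports phosphorylation of biotinylated GST-cJun 1-79 at Ser73 with 10 µM ATP; % is set by controls: 0 for no effect and ±100 for the full control effect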
Method in brief: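 qHTS titrations with 15 min compound pre-incubation before adding ATP (10 uM final). Read-out: AlphaScreen of Ser73-phosphorylated biotin-GST-cJun using HepG2 lysate JNK3 activated by IL-1β and TNFα.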

[5] = target: 3',5'-cyclic-AMP phosphodiesterase 4B (Homo sapiens) (UniProt Q07343); test: qHTS Assay for Inhibitors of PDE-IV (AID 607; active = well fitted activation curve with a large enough effect in the main read-out, with a control signal flat, not every such curve was filed as active; note: % of control where 0% means no effect); conditions: HEK293 ACTOne CNG channel cells, membrane potential fluorescence; series mostly up to 22.9 µM
3',5'-cyclic-AMP phosphodiesterase 4B (Homo sapiens), sequence (Q07343 whole entry, looked up): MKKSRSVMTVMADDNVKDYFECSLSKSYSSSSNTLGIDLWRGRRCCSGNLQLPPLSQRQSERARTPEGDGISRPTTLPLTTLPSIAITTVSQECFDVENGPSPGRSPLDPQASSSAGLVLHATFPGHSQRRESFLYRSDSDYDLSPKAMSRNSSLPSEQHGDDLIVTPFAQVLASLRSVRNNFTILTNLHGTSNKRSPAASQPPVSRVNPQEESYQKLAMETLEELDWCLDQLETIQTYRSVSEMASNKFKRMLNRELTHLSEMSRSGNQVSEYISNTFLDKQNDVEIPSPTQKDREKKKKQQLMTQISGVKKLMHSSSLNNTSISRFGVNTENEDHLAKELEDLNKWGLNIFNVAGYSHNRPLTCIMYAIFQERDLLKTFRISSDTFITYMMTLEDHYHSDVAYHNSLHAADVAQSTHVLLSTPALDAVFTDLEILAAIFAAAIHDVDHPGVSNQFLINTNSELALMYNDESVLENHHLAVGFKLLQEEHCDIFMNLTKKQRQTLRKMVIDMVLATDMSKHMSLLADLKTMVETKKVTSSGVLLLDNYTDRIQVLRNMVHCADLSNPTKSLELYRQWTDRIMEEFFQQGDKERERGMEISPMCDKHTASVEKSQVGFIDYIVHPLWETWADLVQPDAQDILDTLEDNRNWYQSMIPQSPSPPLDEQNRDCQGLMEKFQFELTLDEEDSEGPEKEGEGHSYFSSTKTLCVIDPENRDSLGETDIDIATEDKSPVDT
Method in brief: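 ACTOne HEK293 cells carry a modified cAMP-gated CNG channel and express endogenous PDE4; plated 1000 cells/well, compounds up to 22.9 uM final. Membrane-potential dye fluorescence (ex 535/em 590) was read; parental cells received 10 uM forskolin + 100 uM RO 20-1724.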

[6] = Cell Viability - N2a (AID 540; active = well fitted curve in the direction sought with a large enough effect; an effect the other way counts as inactive or inconclusive;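 note: plate controls were DMSO alone for no effect and tamoxifen control for full effect; nearly all actives have a fitted effect of over 45% in size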); conditions: N2a mouse neuroblastoma cell viability; series mostly up to 92.2 µM
Method in brief: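 CellTiter-Glo ATP luminescence, read 20 min after reagent at room temperature, reported viability following 40 h compound treatment at 37 °C. N2a mouse neuroblastoma cells seeded 1500/well; Hill equation gave AC50.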

[7] = Cell Viability - NIH 3T3 (AID 541; active = well fitted curve in the direction sought with a large enough effect; an effect the other way counts as inactive or inconclusive;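 note: cells exposed to compound for 40 hours; plate controls were DMSO alone for no effect and tamoxifen positive control for full effect; nearly all actives have a fitted effect of over 25% in size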); conditions: NIH 3T3 cell viability, qHTS; activity change, negative = cytotoxicity: at 92.2 µM (top of the series)
Method in brief: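 Intracellular ATP (CellTiter-Glo luminescence, 20 min at room temperature) measured after 40 hr compound exposure at 37 °C of 1000 NIH 3T3 mouse fibroblasts/well in complete medium; AC50 derived by Hill-equation modelling of qHTS concentration-response curves.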

[8] = Cell Viability - HUV-EC-C (AID 542; active = well fitted curve in the direction sought with a large enough effect; an effect the other way counts as inactive or inconclusive;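 note: cells exposed to compound for 40 hours; % is set by controls: 0 for no effect and ±100 for the full control effect; nearly all actives have a fitted effect of over 35% in size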); conditions: HUV-EC-C endothelial cell viability, qHTS; series mostly up to 92.2 µM
Method in brief: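 CellTiter-Glo luminescence measured ATP loss in HUV-EC-C cells (1000/well) after 40 hr compound exposure at 37 °C, in complete culture medium. Concentration-response data were Hill-fitted to give AC50.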

[9] = Cell Viability - H-4-II-E (AID 543; active = well fitted curve in the direction sought with a large enough effect; an effect the other way counts as inactive or inconclusive;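 note: cells exposed to compound for 40 hours; % is set by controls: 0 for no effect and ±100 for the full control effect; nearly all actives have a fitted effect of over 35% in size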); conditions: H-4-II-E rat hepatoma viability; series mostly up to 92.2 µM
Method in brief: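 CellTiter-Glo luminescence (intracellular ATP) measured after 40 h compound exposure at 37 °C in H-4-II-E rat hepatoma cells seeded at 1500/well. Values are AC50s fitted with the standard Hill equation.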

[10] = Cell Viability - SH-SY5Y (AID 544; active = well fitted curve in the direction sought with a large enough effect; an effect the other way counts as inactive or inconclusive;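 note: cells exposed to compound for 40 hours; nearly all actives have a fitted effect of over 55% in size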); conditions: SH-SY5Y neuroblastoma cell viability; series mostly up to 92.2 µM
Method in brief: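 Cytotoxicity measured via ATP-dependent luciferase luminescence (CellTiter-Glo) following 40 h, 37 °C exposure of 1500 SH-SY5Y cells per well. Concentration-response data were fitted with the standard Hill equation to give AC50.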

[11] = Cell Viability - Renal Proximal Tubule (AID 545; active = well fitted curve in the direction sought with a large enough effect; an effect the other way counts as inactive or inconclusive;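 note: cells exposed to compound for 40 hours; nearly all actives have a fitted effect of over 40% in size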); conditions: renal proximal tubule cells viability, primary cells of rat origin; activity change, negative = cytotoxicity: at 91.7 µM (top of the series)
Method in brief: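 Viability taken as intracellular ATP (CellTiter-Glo luminescence) after 40 hr, 37 °C compound treatment of primary proximal tubule cells from rat kidney, 1000 cells/well; Hill-equation fits of qHTS concentration-response data gave AC50.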

[12] = Cell Viability - Mesenchymal (AID 546; active = well fitted curve in the direction sought with a large enough effect; an effect the other way counts as inactive or inconclusive;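 note: cells exposed to compound for 40 hours before reading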); conditions: mesenchymal cells viability, qHTS; activity change, negative = cytotoxicity: at 91.7 µM (top of the series)
Method in brief: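 CellTiter-Glo luminescence (intracellular ATP, 20 min room temperature) after 40 hr compound exposure at 37 °C of 1000 glomerulus-derived human kidney mesenchymal cells/well; AC50 values obtained by fitting qHTS concentration-response data to the Hill equation.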

[13] = Cellular Toxicity (caspase-3) HepG2 (AID 654; active = well fitted curve in the direction sought with a large enough effect; an effect the other way counts as inactive or inconclusive;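 note: cells exposed to compound for 16 hours before reading; 0% = DMSO alone and 100% = caspase signal from 100 µM tamoxifen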); conditions: HepG2 caspase-3 activation, luminescence, 0% = DMSO only, 100% = tamoxifen; series mostly up to 92.2 µM
Method in brief: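 Caspase 3/7 activation is measured as a luminescence increase (aminoluciferin substrate) after 16 h compound exposure of human hepatocarcinoma HepG2 cells. AC50 values are Hill fits, scaled between DMSO baseline and 100 uM tamoxifen stimulation.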

[14] = Cellular Toxicity (caspase-3) Jurkat (AID 655; active = well fitted curve in the direction sought with a large enough effect; an effect the other way counts as inactive or inconclusive;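 note: cells exposed to compound for 16 h at 37 °C before reading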); conditions: Jurkat caspase-3 activation, luminescence; series mostly up to 92.2 µM
Method in brief: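 Luminescent Caspase-Glo 3/7 read-out (20 min, room temperature) after 16 h compound treatment at 37 C of 5000 Jurkat cells per well. AC50 derived by Hill-equation fitting, scaled between DMSO basal and 100 uM tamoxifen stimulation.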

[15] = Cellular Toxicity (caspase-3) HUV-EC-C (AID 656; active = well fitted curve in the direction sought with a large enough effect; an effect the other way counts as inactive or inconclusive); conditions: HUV-EC-C cells, caspase-3 activation (apoptosis), vehicle = 0, 100 µM tamoxifen = 100%; series mostly up to 92.2 µM
Method in brief: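 Luminescent Caspase-Glo 3/7 readout after 16 h, 37 °C compound exposure of HUV-EC-C endothelial cells, 1000 per well, complete medium. AC50 derived by Hill fitting, with DMSO as baseline and 100 uM tamoxifen as full activation.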

[16] = Cellular Toxicity (caspase-3) SHSY5Y (AID 657; active = well fitted curve in the direction sought with a large enough effect; an effect the other way counts as inactive or inconclusive); conditions: SH-SY5Y caspase-3 activation, DMSO zero, 10 µM staurosporine = 100%; series mostly up to 91.7 µM
Method in brief: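 Luminescent Caspase-Glo 3/7 read-out, 1 hr room temperature, follows 16 hours of compound treatment of SH-SY5Y cells at 37 °C. Normalization: DMSO basal, 10 uM staurosporine as 100%; AC50 values from Hill-equation concentration-response fits.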

[17] = Cellular Toxicity (caspase-3) BJ (AID 658; active = well fitted curve in the direction sought with a large enough effect; an effect the other way counts as inactive or inconclusive;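 note: 0% = DMSO basal and 100% = 10 µM staurosporine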); conditions: BJ fibroblasts, luminescence, normalized: DMSO 0%, staurosporine 100%; series mostly up to 91.7 µM
Method in brief: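 Caspase-Glo 3/7 luminescence, read 1 hr after reagent at room temperature, in normal BJ fibroblasts exposed 16 hours at 37 °C. AC50 values from Hill-equation concentration-response, scaled between DMSO basal and 10 uM staurosporine as 100%.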

[18] = Cellular Toxicity (caspase-3) MRC-5 (AID 659; active = well fitted curve in the direction sought with a large enough effect; an effect the other way counts as inactive or inconclusive;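 note: 0% = DMSO basal and 100% = 10 µM staurosporine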); conditions: MRC-5 cells, luminescence; Potency: caspase-3 activation; series mostly up to 91.7 µM
Method in brief: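 Luminescent Caspase-Glo 3/7 read-out (1 h, room temperature) after a 16 h, 37 °C compound exposure of MRC-5 lung fibroblasts at 1500 cells/well. Concentration-response AC50 from Hill equation; 0% DMSO, 100% 10 uM staurosporine.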

[19] = Cellular Toxicity (caspase-3) Mesangial (AID 660; active = well fitted curve in the direction sought with a large enough effect; an effect the other way counts as inactive or inconclusive;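 note: combined caspase 3 and 7 activity read by Caspase-Glo luminescence; cells exposed to compound for 16 h before the caspase read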); conditions: mesangial cells, normalized: DMSO 0%, 100 µM tamoxifen 100%; series mostly up to 91.7 µM
Method in brief: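 Caspase 3/7 activation measured by Caspase-Glo 3/7 luminescence (20 min, room temperature) following 16 h exposure of mesangial cells (1000/well); AC50 from Hill-equation fit, normalized to DMSO and 100 uM tamoxifen.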

[20] = Cellular Toxicity (caspase-3) SK-N-SH (AID 661; active = well fitted curve in the direction sought with a large enough effect; an effect the other way counts as inactive or inconclusive;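 note: 0% = DMSO basal and 100% = 10 µM staurosporine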); conditions: SK-N-SH caspase-3 activation, qHTS; caspase-3 activation: at 91.7 µM (top of the series), DMSO as zero, staurosporine as full
Method in brief: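 Caspase 3/7 activation was read by luminogenic substrate cleavage after 16 hour treatment of SK-N-SH cells. Signal was scaled between DMSO and 10 uM staurosporine, and concentration-response data were fitted with the Hill equation for AC50.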

OC(CCN1CCCCC1)(c1ccccc1)C1CCCCC1 (configuration not stated)
inactive: outcome [1]

CC(C)(C)NCC(O)c1cc(O)cc(O)c1 (configuration not stated)
inactive: outcome [1]

CC(=O)OCC1=C(C(=O)O)N2C(=O)[C@@H](NC(=O)Cc3cccs3)[C@H]2SC1
inactive: outcome [1] | Potency [2] > 20.6 µM

c1cc(CN2CCCCC2)cc(OCCCNc2nc3ccccc3s2)c1
inactive: outcome [1] | Potency [2] > 46 µM | Potency [3] > 46 µM | Potency [4] | Potency [5]

CN(C)CC/C=C1\c2ccccc2COc2ccccc21
inactive: outcome [1] | Potency [2] > 46 µM and > 20.6 µM | Potency [3] > 46 µM and > 20.6 µM | Potency [4] | Potency [5]

CCCN(CCC)C(=O)C(CCC(=O)O)NC(=O)c1ccccc1 (configuration not stated)
inactive: outcome [1] | Potency [2] > 20.6 µM

CCCCNc1c(C(=O)OCC)c(C)nc2c1cnn2CC
inactive: outcome [1] | Potency [2] > 46 µM and > 20.6 µM | Potency [3] > 46 µM and > 20.6 µM | Potency [4]

O=C(O)CP(=O)(O)O
inactive: outcome [1] | Potency [2] > 46 µM | Potency [3] > 46 µM and > 9.22 µM | Potency [4] | Potency [5]

C[C@]12CCC(=O)C=C1CC[C@@H]1[C@@H]2C(=O)C[C@@]2(C)[C@H]1CC[C@]2(O)C(=O)CO
inactive: outcome [1]
active: Potency [2] 0.818 µM

c1ccc2c(c1)CCCC2C1=NCCN1 (configuration not stated)
inactive: outcome [1]

CCC(=O)c1ccc2c(c1)N(CCCN(C)C)c1ccccc1S2
inactive: outcome [1] | Potency [2] > 46 µM | Potency [3] > 46 µM | Potency [4] | Potency [5]

CCCOc1ccccc1-c1nc2n[nH]nc2c(=O)[nH]1
inactive: outcome [1] | Potency [2] > 46 µM and > 20.6 µM | Potency [3] > 46 µM and > 20.6 µM | Potency [4] | Potency [5]

CCNC(=O)N1CCN(CCCC(c2ccc(F)cc2)c2ccc(F)cc2)CC1
inactive: outcome [1] | Potency [2] > 46 µM | Potency [3] > 46 µM | Potency [4] | Potency [5]

CC(=O)OC(C)C[N+](C)(C)C (configuration not stated)
inactive: outcome [1] | Potency [2] > 20.6 µM

COc1ccc(CCN(C)CCCC(C#N)(c2cc(OC)c(OC)c(OC)c2)C(C)C)cc1OC (configuration not stated)
inactive: outcome [1] | Potency [2] > 20.6 µM

C(=C\c1ccccc1)/CN1CCN(C(c2ccccc2)c2ccccc2)CC1
inactive: outcome [1]

COCCc1ccc(OCC(O)CNC(C)C)cc1 (configuration not stated)
inactive: outcome [1] | Potency [2] > 20.6 µM

CN(C)C(=O)Oc1cccc([N+](C)(C)C)c1
inactive: outcome [1] | Potency [2] > 46 µM and > 20.6 µM | Potency [3] > 46 µM and > 20.6 µM | Potency [4] | Potency [5]

COCCCC/C(=N\OCCN)c1ccc(C(F)(F)F)cc1
inactive: outcome [1] | Potency [2] > 20.6 µM

CN(C)C(=O)Oc1ccc[n+](C)c1
inactive: outcome [1] | Potency [2] > 46 µM and > 20.6 µM | Potency [3] > 46 µM | Potency [4] | Potency [5]

COCCOC(=O)C1=C(C)NC(C)=C(C(=O)OC(C)C)C1c1cccc([N+](=O)[O-])c1 (configuration not stated)
inactive: outcome [1] | Potency [2] > 20.6 µM

COc1ccc(CN(CCN(C)C)c2ccccn2)cc1
inactive: outcome [1] | Potency [2] > 46 µM and > 20.6 µM | Potency [3] > 46 µM and > 20.6 µM | Potency [4] | outcome [6] | activity change, negative = cytotoxicity [7] -13.1% | Potency [8] | Potency [9] | Potency [10] | activity change, negative = cytotoxicity [11] 7.61% | Potency [12] | Potency [5] | outcome [13] | Potency [14] | outcome [15] | outcome [16] | outcome [17] | Potency [18] | outcome [19] | caspase-3 activation [20] -0.853%

Cc1nnc(SCC2=C(C(=O)O)N3C(=O)[C@@H](NC(=O)Cn4cnnn4)[C@H]3SC2)s1
inactive: outcome [1]

CCN(CC)CCOCCOC(=O)C1(c2ccccc2)CCCC1
inactive: outcome [1] | Potency [2] > 46 µM and > 20.6 µM | Potency [3] > 46 µM and > 20.6 µM | Potency [4] | Potency [5]

CC(=O)Oc1cc(C(C)C)c(OCCN(C)C)cc1C
inactive: outcome [1] | Potency [2] > 46 µM and > 20.6 µM | Potency [3] > 46 µM and > 20.6 µM | Potency [4] | Potency [5]

Fc1ccc(C(c2ccc(F)cc2)N2CCN(C/C=C/c3ccccc3)CC2)cc1
inactive: outcome [1] | Potency [2] > 20.6 µM
